HP1b chromo inh: HTS for Inhibitors of HP1-beta Chromodomain Interactions with Methylated Histone Tails; Potency, µM (top dose mostly 114 µM), inactives show at the top dose activity change, negative = inhibition, actives largely listed as inhibitors; AlphaScreen HP1-beta / biotin-H3K9me3 peptide binding; AID 540317, 2011; actives 0.56% (n = 390,000); Chromobox protein homolog 1 (Homo sapiens), P83916; also: nearly all actives have a fitted effect of over 70% in size
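Compound inhibition of the preformed complex between 50 nM HP1-beta and 50 nM biotinylated H3K9me3 peptide was read by AlphaScreen. Buffer was PBS pH 7.4 with 0.01% Tween-20. Incubations ran 30 min at room temperature, with 10 ug/mL donor/acceptor beads.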
JMJD2A Tudor inh: qHTS Assay for Inhibitors of JMJD2A-Tudor Domain | Lysine-specific demethylase 4A (Homo sapiens), O75164 | AlphaScreen JMJD2A-Tudor / H3K4me3 peptide binding | Potency, µM (doses to about 114 µM), inactives show at the top dose activity change, negative = inhibition, actives largely listed as inhibitors | actives 4.4% (n = 390,000) | AID 504339, 2011; also: % is scaled to controls: 0 for no effect and ±100 for the full control effect; nearly all actives have a fitted effect of over 50% in size
ALOX12 inh: Primary qHTS assay for inhibitors of human arachidonate 12S-lipoxygenase (ALOX12): Round 2. purified 12hLO, xylenol orange hydroperoxide absorbance. Potency, µM (doses to about 108 µM), for inactives: at the highest dose activity change, negative = inhibition, most hits filed as inhibitors. actives 1.1% (n = 580,000). AID 1671190, 2021; also: % is scaled to controls: 0 for no effect and ±100 for the full control effect
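Purified human 12hLO (150 nM final) in 25 mM Hepes, 0.01% Triton X-100, pH 7.0 was preincubated 15 min at room temperature with compound. Then 40 uM arachidonic acid was added, 30 min. Hydroperoxide was read by Fe-XO absorbance ratio 573/405 nm.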
Sfp inh: qHTS Assay for Inhibitors of Bacillus subtilis Sfp phosphopantetheinyl transferase (PPTase) | 4'-phosphopantetheinyl transferase ffp (Bacillus subtilis), Q9F4F7 | actives 3.5% (n = 310,000) | Biochemical Sfp PPTase activity, qHTS | AID 1490, 2009 | Potency, µM, for the others: largest response in the series, negative = inhibition, actives largely listed as inhibitors;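 also: the enzyme is Sfp with the accession as filed and its product quenches rhodamine fluorescence; 0% = enzyme reaction without inhibitor and -100% = no enzyme wells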
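Compounds were incubated with enzyme (final 15 nM) for 15 min at room temperature before substrate addition started the reaction. Fluorescence at 525 nm excitation, 598 nm emission was recorded immediately and after 30 minutes.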
G9a inh: qHTS Assay for Inhibitors of Histone Lysine Methyltransferase G9a; Histone-lysine N-methyltransferase EHMT2 (Homo sapiens), Q96KQ7; G9a H3K9 monomethylation, AlphaScreen, 2 h; Potency, µM (series often up to 102 µM), for inactives: top-dose activity, negative = inhibition, usual class: inhibitors; actives 8.8% (n = 350,000); also: % is scaled to controls: 0 for no effect and ±100 for the full control effect; nearly all actives have a fitted effect of over 75% in size
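Signal arises when biotinylated H3K9 peptide, once monomethylated, bridges streptavidin donor and antibody-captured acceptor beads. Enzyme at 20 nM was preincubated 15 min with test compounds; peptide 500 nM and SAM 20 uM then reacted for 2 h.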
BAZ2B inh: qHTS Assay for Inhibitors of BAZ2B; AlphaScreen BAZ2B-H3K14Ac peptide displacement; Potency, µM (highest dose often 114 µM), inactives show at the top dose activity change, negative = inhibition, hits mostly inhibitors; actives 4.4% (n = 360,000); AID 504333, 2011; also: % is scaled to controls: 0 for no effect and ±100 for the full control effect; nearly all actives have a fitted effect of over 60% in size
Target sequence (Q9UIF8 whole entry, looked up): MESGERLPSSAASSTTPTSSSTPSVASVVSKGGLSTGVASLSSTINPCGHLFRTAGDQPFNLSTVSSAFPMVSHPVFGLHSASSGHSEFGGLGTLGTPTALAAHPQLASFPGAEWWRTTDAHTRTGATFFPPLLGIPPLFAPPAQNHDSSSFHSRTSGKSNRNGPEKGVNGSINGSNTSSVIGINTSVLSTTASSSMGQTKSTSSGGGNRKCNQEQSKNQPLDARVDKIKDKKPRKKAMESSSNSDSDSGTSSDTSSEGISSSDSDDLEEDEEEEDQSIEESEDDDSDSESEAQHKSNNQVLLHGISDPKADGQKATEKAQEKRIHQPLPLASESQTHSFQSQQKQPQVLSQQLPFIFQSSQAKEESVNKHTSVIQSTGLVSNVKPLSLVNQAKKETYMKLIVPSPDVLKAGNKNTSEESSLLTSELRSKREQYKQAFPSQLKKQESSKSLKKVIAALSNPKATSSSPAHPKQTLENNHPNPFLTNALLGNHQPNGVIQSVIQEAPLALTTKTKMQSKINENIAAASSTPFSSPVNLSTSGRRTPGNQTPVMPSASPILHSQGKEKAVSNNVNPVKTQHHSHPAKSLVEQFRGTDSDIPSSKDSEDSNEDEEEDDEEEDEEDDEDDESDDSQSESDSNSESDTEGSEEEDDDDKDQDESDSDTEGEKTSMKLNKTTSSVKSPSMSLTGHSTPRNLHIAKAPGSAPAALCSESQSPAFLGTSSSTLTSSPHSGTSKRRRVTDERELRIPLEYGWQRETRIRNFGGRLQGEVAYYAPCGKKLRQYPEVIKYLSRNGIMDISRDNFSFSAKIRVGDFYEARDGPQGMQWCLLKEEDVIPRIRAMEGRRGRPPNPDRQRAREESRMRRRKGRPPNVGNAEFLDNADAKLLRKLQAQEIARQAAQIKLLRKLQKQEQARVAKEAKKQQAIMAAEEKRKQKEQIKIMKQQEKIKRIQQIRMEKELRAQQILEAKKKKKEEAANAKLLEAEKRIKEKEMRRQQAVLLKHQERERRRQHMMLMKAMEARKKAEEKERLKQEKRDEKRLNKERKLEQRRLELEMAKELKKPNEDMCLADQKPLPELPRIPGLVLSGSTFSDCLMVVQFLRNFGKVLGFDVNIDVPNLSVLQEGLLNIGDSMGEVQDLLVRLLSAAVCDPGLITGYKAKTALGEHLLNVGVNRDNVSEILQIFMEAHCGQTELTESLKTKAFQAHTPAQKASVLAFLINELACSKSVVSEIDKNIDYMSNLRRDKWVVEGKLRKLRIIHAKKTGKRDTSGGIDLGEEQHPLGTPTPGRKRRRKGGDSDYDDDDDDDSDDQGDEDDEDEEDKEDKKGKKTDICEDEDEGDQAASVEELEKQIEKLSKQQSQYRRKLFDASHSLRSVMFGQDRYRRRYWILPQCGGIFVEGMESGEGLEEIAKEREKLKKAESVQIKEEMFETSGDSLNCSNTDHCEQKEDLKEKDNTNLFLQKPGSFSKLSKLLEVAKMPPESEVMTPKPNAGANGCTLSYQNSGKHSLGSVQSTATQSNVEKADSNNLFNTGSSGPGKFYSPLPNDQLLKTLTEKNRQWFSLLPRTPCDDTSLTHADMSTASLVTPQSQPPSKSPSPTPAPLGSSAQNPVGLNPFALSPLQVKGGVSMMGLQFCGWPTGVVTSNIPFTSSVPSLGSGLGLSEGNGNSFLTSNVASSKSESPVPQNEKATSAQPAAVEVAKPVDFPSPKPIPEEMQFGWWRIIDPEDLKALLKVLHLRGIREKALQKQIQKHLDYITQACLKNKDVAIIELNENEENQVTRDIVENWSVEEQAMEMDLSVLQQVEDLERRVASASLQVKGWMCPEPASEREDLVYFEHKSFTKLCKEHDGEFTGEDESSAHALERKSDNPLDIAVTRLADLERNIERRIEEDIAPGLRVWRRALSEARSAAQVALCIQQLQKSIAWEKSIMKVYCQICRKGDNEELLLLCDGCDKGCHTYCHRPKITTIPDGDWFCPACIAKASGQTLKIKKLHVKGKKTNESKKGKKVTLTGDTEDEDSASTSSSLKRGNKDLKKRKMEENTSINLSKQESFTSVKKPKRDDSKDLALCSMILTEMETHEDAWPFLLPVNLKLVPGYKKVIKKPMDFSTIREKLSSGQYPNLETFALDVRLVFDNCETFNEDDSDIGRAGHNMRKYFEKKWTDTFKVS
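In this displacement format the biotinylated H3(5-23) peptide acetylated at Lys14 serves as ligand at 50 nM, with BAZ2B at 50 nM in PBS pH 7.4 containing 0.01% Tween-20. Donor and acceptor beads are 10 ug/mL final.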
The depositor's hits bear a star; ? = inconclusive; . = no result given; ! = not active in a repeat; [ ] = dose if it differs, or a comment. Shown are actives, neighbours in structure and some others; about 8.7% of the full set was active somewhere. Calls follow the shape of the dose curve; as a rule, active = well fitted curve in the direction sought with a large enough effect; inconclusive = small, poorly fitted or top-dose-only effect, or another doubt; inactive = no such curve, though single readings can be large; an effect the other way counts as inactive or inconclusive. Potency is read from the fitted curve at half-maximal effect.

SMILES	HP1b chromo inh	JMJD2A Tudor inh	ALOX12 inh	Sfp inh	G9a inh	BAZ2B inh
CCN(CC)Cc1cnc2c(C(=O)NC3CCC(O)CC3)cnn2c1 (centres undefined)	.	.	18%	.	.	.
CCOc1cc(-c2ccc(OC(=O)c3ccc(C)cc3)c(OC)c2)cc(=O)c2c(C)oc(C)c12	5%	?	-15%	.	?	40µM*
O=C(O)c1cc(Nc2cc(Cl)c3nonc3c2[N+](=O)[O-])ccc1O	9%	-32%	?	45µM*	35µM*	?
CCCCOc1cccc(C(=O)NC(=S)Nc2cccc(C(F)(F)F)c2)c1	21%	-11%	32µM*	-27%	-3%[59 µM]	13%
O=C(N/N=C/c1cc2c3c(c1O)CCCN3CCC2)c1ccccc1O	-15%	45µM*	?	-16%	?	32µM*
COc1ccc(CNC(=O)CC[C@H]2CNC(=O)[C@@H]3[C@@H](CCN3C(C)C)N2C)cc1	.	.	8%[176 µM]	.	.	.
NCCOc1ccccc1	.	.	20%	.	.	.
CCN(CC)S(=O)(=O)c1ccc(NC(=O)Cc2cccs2)cc1	?	-23%[11.4 µM]	?	4%	-7%[59 µM]	71µM*
CCc1cc(C(=O)N[C@@H]2COCC[C@@H]2OCc2ccccc2)cc(=O)[nH]1	.	.	17%	.	.	.
CN1CCN(c2ccc(-c3noc([C@@H]4CCCN4CCCc4ccccc4)n3)cn2)CC1	.	.	-14%[176 µM]	.	.	.
CC(C)N(CCNCC(O)COc1ccc(C(C)(C)c2ccccc2)cc1)C(C)C (centres undefined)	-14%	5.6µM*	?	?	20µM*	50µM*
Cc1cccc(C)c1-c1nc(C(=O)N2CCOCC2)n2ccccc12	.	.	7%[6.33 µM]	.	.	.
CCCc1nnc2sc(COc3ccccc3OCC)nn12	.	.	8%	.	.	.
O=C(CN1CCN(c2cnn(-c3ccccc3)c(=O)c2Cl)CC1)Nc1ccc2c(c1)CCC2	.	.	-6%	.	.	.
CC(C)NC[C@H](O)c1ccc(O)c(O)c1	12%	-15%	?	4µM*!	8.9µM*!	12%
Cc1ccc(NC(=O)CN2C(=O)N/C(=C/c3cccn3-c3ccc(C(=O)O)cc3)C2=O)cc1	2.8µM*	3.2µM*	?	50µM*	8.9µM*	4µM*
CN(C(=O)CN1C(=O)NC2(CCS(=O)(=O)CC2)C1=O)c1ccccc1	.	.	29%	.	.	.
CN(Cc1ccco1)c1ncncc1-c1ccccc1Cl	.	.	?	79µM*	30%[0.501 µM]	.
CN1C(=O)Cc2cc(S(=O)(=O)N3CCOCC3)ccc21	-8%	-6%[57.1 µM]	0%	4%	40µM*	7%
CC(Oc1ccc(Cl)cc1)C(=O)Nc1ccccc1N1CCOCC1 (centres undefined)	63%	20%	-15%	.	.	.
O=C(Cn1nc(CNc2ccc(Cl)cc2)[n+]2c1CCCCC2)c1ccccc1	26%	-9%	?	-11%	-9%[59 µM]	-10%
Cc1cc(C[C@@H]2COC[C@@H]2NC(=O)c2c(C)cc(C)n(C)c2=O)on1	.	.	67%	.	.	.
CC1=C(C(=O)NC(C)(C)C)C(c2ccc(Cl)cc2)N2C(CC(=O)N3CCCC3)=CSC2=N1 (centres undefined)	.	.	-7%	.	.	.
CC(=O)C1=C(O)C(=O)N(c2ccc(Br)cn2)C1c1cccc([N+](=O)[O-])c1 (centres undefined)	5%	-20%	-82%	5%	17%[2.33 µM]	-19%
CCCc1nnc(NC(=O)CSc2ncn[nH]2)s1	21%	-15%	?	3%	35µM*	-39%
SMILES	HP1b chromo inh	JMJD2A Tudor inh	ALOX12 inh	Sfp inh	G9a inh	BAZ2B inh
S=C(NCc1ccccc1)NCc1ccc(CNC(=S)NCc2ccccc2)cc1	-2%	-27%	25µM*	9%	2%[59 µM]	-6%
CCN(c1ccccc1)S(=O)(=O)c1ccc(Cl)c(NC(=O)COC(=O)c2ccc(O)cc2)c1	?	-13%	-13%	16%	-13%	7%
Cc1cccc(-n2c(SCC(=O)Nc3nnc(C)s3)nnc2-c2ccoc2C)c1	12%	-15%	-17%	-9%	13%[59 µM]	9%
CCOC(=O)c1oc2c(c1C)/C(=N\OC(C)=O)CCC2	.	.	0%	.	.	.
Cc1noc(NS(=O)(=O)c2ccc(NC(=O)c3cccc(S(=O)(=O)N(C)c4ccccc4)c3)cc2)c1C	16%	-30%	319%	.	.	.
CCCc1nnc2sc(-c3ccc(CNC(=O)c4ccccc4C)cc3)nn12	.	.	-18%	.	.	.
Nc1ccc2c(O)cc(S(=O)(=O)O)cc2c1	?	45µM*	?	.	.	.
COc1cccc(SCC(=O)c2ccc3c(c2)CCC(=O)N3)c1	.	.	35µM*	.	.	.
O=C1C(N2CCN(S(=O)(=O)Cc3ccc(Cl)cc3)CC2)CCN1Cc1cccnc1 (centres undefined)	.	.	11%	.	.	.
Nc1[nH]nc2ncc3cc4ccccc4nc3c12	26%	-21%	-14%	35µM*	35µM*	?
c1ccc(Cc2ccc(OCCCNC3CCCC3)cc2)cc1	.	.	.	?	13µM*	56µM*
N#Cc1ncn(Cc2coc(-c3ccccc3)n2)n1	.	.	8%	.	.	.
Cc1cnc(C(=O)NCCc2c[nH]c3ccccc23)cn1	.	.	-18%	.	.	.
N#Cc1c(NC(=O)c2nc3ncccn3n2)sc2c1CCCCC2	22%	-12%	-8%	-22%	-15%[59 µM]	30%
CC(C)c1cc(C(=O)N[C@@H]2COCC[C@@H]2Oc2cccc(F)c2)nc(N)n1	.	.	1%	.	.	.
CC1CCc2sc(NC(=S)NC(=O)c3ccccc3)c(C#N)c2C1 (centres undefined)	-11%	-19%	?	?	35µM*	?
CCCOc1ccc(C(=O)CCN(C)C)cc1	.	.	-85%	.	.	.

Screening results deposited in PubChem BioAssay by National Center for Advancing Translational Sciences (NCATS).
